Over roughly 8,300 sequences, “log2 fold change of degron read counts, EGFP-low vs EGFP+ sorted cells (limma voom), compound-induced degradation” has its median near -1.1; the highest 2% begin near 3.2. Only a selection was taken, and the highest values are over-represented in it overall.
T1: CRBN, Q96SW2
T1 chain: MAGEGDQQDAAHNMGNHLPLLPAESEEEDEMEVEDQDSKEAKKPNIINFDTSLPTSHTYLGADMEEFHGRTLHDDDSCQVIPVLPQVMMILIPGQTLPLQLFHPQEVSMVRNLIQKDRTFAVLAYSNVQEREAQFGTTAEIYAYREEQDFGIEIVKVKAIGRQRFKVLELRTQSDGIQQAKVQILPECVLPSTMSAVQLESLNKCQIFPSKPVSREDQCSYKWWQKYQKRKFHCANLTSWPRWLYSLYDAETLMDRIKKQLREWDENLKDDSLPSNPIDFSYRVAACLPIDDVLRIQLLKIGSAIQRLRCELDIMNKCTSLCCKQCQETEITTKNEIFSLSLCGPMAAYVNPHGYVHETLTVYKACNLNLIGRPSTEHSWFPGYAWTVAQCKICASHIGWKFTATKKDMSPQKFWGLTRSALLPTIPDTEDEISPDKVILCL

B1: 46F_47G_49D_50V_52G_53A_54L_55F_67L_, Q9UKT9 (peptide)
chain: FGCDVCGALFTQKGNLLRHIKL
B2: 46F_47L_49N_50Q_52G_53R_54H_55F_67L_, Q9UKT9 (peptide)
chain: FLCNQCGRHFTQKGNLLRHIKL
B3: 46F_47S_49N_50V_52G_53A_54Y_55F_67L_, Q9UKT9 (peptide)
chain: FSCNVCGAYFTQKGNLLRHIKL
B4: 46F_47A_49N_50Q_52G_53R_54G_55F_67L_, Q9UKT9 (peptide)
chain: FACNQCGRGFTQKGNLLRHIKL
B5: 46F_47E_49N_50Q_52G_53A_54T_55F_67L_, Q9UKT9 (peptide)
chain: FECNQCGATFTQKGNLLRHIKL
B6: 46F_47I_49D_50Q_52G_53A_54R_55F_67L_, Q9UKT9 (peptide)
chain: FICDQCGARFTQKGNLLRHIKL
B7: 46F_47S_49P_50I_52G_53A_54W_55F_67L_, Q9UKT9 (peptide)
chain: FSCPICGAWFTQKGNLLRHIKL
B8: 46F_47V_49N_50Q_52G_53A_54D_55F_67L_, Q9UKT9 (peptide)
chain: FVCNQCGADFTQKGNLLRHIKL

Biological target: T1, CRBN, Q96SW2
Test: log2 fold change of degron read counts, EGFP-low vs EGFP+ sorted cells (limma voom), compound-induced degradation; higher = more compound-induced degradation of the degron-EGFP fusion; degrons are variants of IKZF1/3 zinc finger 2; compound dose not given here
Details: Jurkat, 18 h
[1] = compound: compound 19 (5-tert-butyl-thalidomide)
[2] = compound: compound 22 (5-morpholino-thalidomide)
[3] = compound: compound 33 (diphenyl IMiD analogue)
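Note: pooled lentiviral library of zinc finger degron-EGFP fusions in mCherry-positive Jurkat cells, FACS-sorted after compound exposure, with degron abundance counted by next-generation sequencing.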

Row | Sequence | log2 fold change of degron read counts [1] | log2 fold change of degron read counts [2] | log2 fold change of degron read counts [3] | log2 fold change of degron read counts (compound: thalidomide)
1 | B1 | -0.285 | -1.26 | 0.277 | -1.67
2 | B2 | -2.4 | -2.59 | -2.64 | -2
3 | B3 | -0.837 | -0.921 | 0.627 | -0.674
4 | B4 | -2.53 | -2.62 | -2.49 | -2.4
5 | B5 | -2.51 | -3.02 | -2.92 | -1.69
6 | B6 | -2.79 | -0.912 | -0.818 | -1.23
7 | B7 | 0.603 | -0.272 | 0.788 | -0.152
8 | B8 | -3.46 | -3.35 | -3.82 | -2.79

— the supplement of paper PMC12645437, “Orthogonal IMiD-Degron Pairs Induce Selective Protein Degradation in Cells” (ACS Chemical Biology, 2025)
